Among all 310,000 compounds or so, about 3,400 (1.1%) were called active. This is one part of a sample in which actives are shown more often than they occur. A number with no mark means an inactive call.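 The calls were made as follows: active = fluorescence ratio B-score at most minus 3 library SDs, with starting brightness B-score within 2 library SDs (cut at about -5.5 in these data); inactive = the rest, inconclusive results apart.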

Sequence of Potassium voltage-gated channel subfamily KQT member 2 (Rattus norvegicus) (O88943 whole entry, looked up): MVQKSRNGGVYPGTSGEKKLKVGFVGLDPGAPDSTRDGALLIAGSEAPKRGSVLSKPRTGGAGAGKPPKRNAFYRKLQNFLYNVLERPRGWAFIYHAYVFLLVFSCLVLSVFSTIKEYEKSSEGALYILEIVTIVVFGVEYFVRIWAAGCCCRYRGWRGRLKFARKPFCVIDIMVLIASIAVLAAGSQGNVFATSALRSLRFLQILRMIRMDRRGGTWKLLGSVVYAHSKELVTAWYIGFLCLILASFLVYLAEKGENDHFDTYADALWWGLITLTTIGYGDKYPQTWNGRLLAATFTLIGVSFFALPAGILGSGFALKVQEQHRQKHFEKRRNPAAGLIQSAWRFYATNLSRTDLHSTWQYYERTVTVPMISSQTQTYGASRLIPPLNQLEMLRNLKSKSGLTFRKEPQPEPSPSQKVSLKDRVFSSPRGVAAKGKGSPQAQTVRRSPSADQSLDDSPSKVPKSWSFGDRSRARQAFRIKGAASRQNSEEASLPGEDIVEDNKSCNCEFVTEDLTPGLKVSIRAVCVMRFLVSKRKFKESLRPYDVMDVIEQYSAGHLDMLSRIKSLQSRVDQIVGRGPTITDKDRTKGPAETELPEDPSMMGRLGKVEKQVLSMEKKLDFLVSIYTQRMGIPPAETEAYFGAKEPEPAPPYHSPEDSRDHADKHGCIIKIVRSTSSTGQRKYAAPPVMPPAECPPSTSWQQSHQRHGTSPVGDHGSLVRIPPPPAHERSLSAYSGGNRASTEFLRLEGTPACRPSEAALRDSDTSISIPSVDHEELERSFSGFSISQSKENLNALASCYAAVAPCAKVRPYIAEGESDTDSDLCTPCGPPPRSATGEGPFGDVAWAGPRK

The experiment concerns the target Potassium voltage-gated channel subfamily KQT member 2 (Rattus norvegicus) (UniProt O88943). As to the kind of experiment: KCNQ2 channel blockers in CHO-K1 cells – cell-based, FluxOR thallium flux, B-score, primary screen (AID 2156). To be noted: 20 min, at 10 µM; active compounds read low.
Consider `Cc1ccc(S(=O)(=O)N(C)C)cc1NC(=O)COC(=O)/C=C/c1cccs1`, for which the B-score entry was “inactive”.
`COc1ccc(CCNC(=S)N2CCN(S(=O)(=O)c3ccc(F)cc3)CC2)cc1`: the B-score is -0.54.
The value for `Cc1cc(NC(=O)CSc2nc3cc(Cl)ccc3c(=O)n2Cc2ccco2)no1` was “inactive”.
Take `CCOc1ccc(NC(=O)COc2ccc(C(=O)NC3CCCc4ccccc43)cc2OC)cc1` (stereo not drawn): the B-score entry is “inactive”.
The value for `CC(C)CN(C(=O)COC(=O)c1ccc2ccccc2c1)c1c(N)n(Cc2ccccc2)c(=O)[nH]c1=O` was “inactive”.
Regarding `O=C(O)c1ccccc1C(=O)Nc1ccccc1[N+](=O)[O-]`, the B-score is -1.
Take `CCOc1ccc(S(=O)(=O)NCCC(=O)NCC(C)(C)N2CCOCC2)cc1`: the B-score result is “inactive”.
The same measure for `O=C(Cc1c[nH]c2ccccc12)OCCOC(=O)Cc1c[nH]c2ccccc12`: -7.66 (active).
For the molecule `CCOC(=O)c1c(C)[nH]c(C(=O)OCC(=O)c2ccc(OC)cc2OC)c1C`, the B-score is -0.07.
For `O=C(c1cccc(F)c1)N1CCN(c2ccc([N+](=O)[O-])c(N3CCCCC3)c2)CC1`, the B-score was -0.07.
The value for `O=C(Nc1cccc(Cl)c1N1CCOCC1)c1ccc2c(c1)OCCO2` was -6.48 (active).
With `CCN1CCN(CCNC(=O)c2ccc3c(c2)NC(=O)/C(=C\c2ccc(OC)c(OC)c2)S3)CC1`, the B-score was -0.06.
The value for `COc1ccc2c(c1)C(=O)Nc1cc(Cl)ccc1N2` was “inactive”; that for `O=C(CN1CCC(O)(c2ccccc2)CC1)Nc1ccc2c(c1)OCCO2` was “inactive”.
As to `O=C(NCCCN1CCCC1=O)c1cccc(S(=O)(=O)NCc2ccccc2)c1`, the B-score was -0.85.
The value for `O=C(CN1CCN(C2CCCCC2)CC1)Nc1ccccc1N1CCCCC1` was “inactive”; that for `COc1ccccc1NC(=O)[C@H](COCc1ccccc1)NC(=O)OC(C)(C)C` was -6.32 (active).
Take `Cc1ccc(C(=O)c2c(NC(=O)c3ccccc3)sc(C)c2C)cc1`: the B-score is -7.48 (active).
For the molecule `Cc1ccc(Cc2nnc(SCC(=O)Nc3ccccc3C)[nH]c2=O)cc1`, the B-score entry is “inactive”.
With `O=C1OC(c2ccc(Cl)cc2)=N/C1=C\c1cccnc1`, the B-score is -0.06.
As to `Cc1ccc(S(=O)(=O)N2CCN(C(=O)c3ccccc3-c3nc4ccccc4s3)CC2)c(C)c1`, the B-score was -0.72.
The value for `O=C(CNC(=O)C12CC3CC(CC(C3)C1)C2)OCC(=O)N1CCCCC1` was “inactive”; that for `Cc1ccc(C)c(OCCC(=O)Nc2cccc(S(=O)(=O)N3CCCC3)c2)c1` was “inactive”.
For the molecule `Cc1ccc2nc(SCC(=O)N3CCN(c4ccccc4)CC3)nc(=O)n2c1`, the B-score is -0.18.
Consider `Cc1ccc(NC(=O)C2CCCN2C(=O)OCc2ccccc2)cc1C` (stereo not drawn), for which the B-score result was “inactive”.
As for `CSCc1cc(N2CCOCC2)nc(SCc2ccc(Cl)cc2Cl)n1`, the B-score was -0.52.
The value for `CCc1ccc(CN2C(=O)c3ccccc3C2C(=O)NCC2CCCO2)cc1` (stereo not drawn) was “inactive”; that for `COc1cc(/C=C/C(=O)N2c3ccccc3Sc3ccc(C(F)(F)F)cc32)cc(OC)c1OC` was -7.31 (active).

(Values after PubChem BioAssay AID2156 (Johns Hopkins Ion Channel Center, 2009).)
